Test results taken from PubChem BioAssay AID1159580 (chemical genetic matrix, 2015).
“And” between values parts separate entries of the source, which are not always exact repeats. Equal values may be shown once. Hit rate of the full screen: of about 5,500 compounds, about 2,000 (36%) were called active. Roughly 18% stayed inconclusive and do not appear here. Cut-off read from the data, not from the text of the source: active = normalized growth mostly below about 0.91 (no sharp cut-off); inconclusive = no clear call, values can overlap the other calls; inactive = mostly above about 0.92. The list shows a part of the results.

Assay: chemical genetic growth profiling, strain panel (AID 1159580);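 note: tested at 20 µM; growth read once vehicle control cultures reached saturation at 30 °C; 1 = growth at the plate median or of vehicle wells; lower values mean less growth of the strain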
Conditions: S. cerevisiae deletion strains, growth OD

Measured: normalized growth

O=c1[nH]cnc2nc[nH]c12
inactive: locus YAL021C, strain ccr4, active compounds read low 1.04 | locus YAL026C, strain drs2, active compounds read low 1.02 | locus YAL030W, strain snc1, active compounds read low 1.03 | locus YBL061C, strain skt5, active compounds read low 1.02 | locus YBR009C, strain hhf1, active compounds read low 1.01 | locus YBR021W, strain FUR4, active compounds read low 0.972 | locus YBR023C, strain chs3, active compounds read low 1.01 | locus YBR171W, strain sec66, active compounds read low 1.04 | locus YBR229C, strain ROT2, active compounds read low 0.992 | locus YBR231C, strain swc5, active compounds read low 1.02 | locus YBR279W, strain paf1, active compounds read low 1.01 | locus YCL011C, strain gbp2, active compounds read low 1.03 | locus YCL016C, strain dcc1, active compounds read low 1.01 | locus YCL029C, strain bik1, active compounds read low 0.977 | locus YCL061C, strain MRC1, active compounds read low 1.01 | locus YCL069W, strain vba3, active compounds read low 1.01 | locus YCR088W, strain abp1, active compounds read low 1.02 | locus YDL005C, strain med2, active compounds read low 1.02 | locus YDL035C, strain GPR1, active compounds read low 1.01 | locus YDL040C, strain nat1, active compounds read low 1 | locus YDL074C, strain BRE1, active compounds read low 0.986 | locus YDL101C, strain DUN1, active compounds read low 0.999 | locus YDL134C, strain PPH21, active compounds read low 1 | locus YDL185W, strain tfp1, active compounds read low 0.979 | locus YDL192W, strain arf1, active compounds read low 0.994 | locus YDR001C, strain nth1, active compounds read low 1.01 | locus YDR069C, strain doa4, active compounds read low 1.04 | locus YDR101C, strain arx1, active compounds read low 0.973 | locus YDR137W, strain rgp1, active compounds read low 1.07 | locus YDR150W, strain NUM1, active compounds read low 1 | locus YDR159W, strain sac3, active compounds read low 1.03 | locus YDR162C, strain NBP2, active compounds read low 1.04 | locus YDR195W, strain ref2 1.01 | locus YDR297W, strain sur2, active compounds read low 1.04 | locus YDR318W, strain mcm21, active compounds read low 0.984 | locus YDR334W, strain swr1, active compounds read low 1.03 | locus YDR335W, strain msn5, active compounds read low 1.02 | locus YDR388W, active compounds read low 0.983 | locus YDR392W, strain spt3, active compounds read low 1.01 | locus YDR502C, strain sam2, active compounds read low 1 | locus YEL003W, strain gim4, active compounds read low 1.01 | locus YEL037C, strain rad23, active compounds read low 1.01 | locus YEL061C, strain CIN8 (second series), active compounds read low 1.02 | locus YEL061C, strain CIN8, active compounds read low 1 | locus YER015W, strain faa2, active compounds read low 1.01 | locus YER016W, strain bim1, active compounds read low 1.02 | locus YER110C, active compounds read low 0.969 | locus YER111C, strain swi4, active compounds read low 1.02 | locus YER155C, strain BEM2 (second series), active compounds read low 1.02 | locus YER155C, strain BEM2, active compounds read low 0.992 | locus YER167W, strain BCK2, active compounds read low 0.982 | locus YFR010W, strain ubp6, active compounds read low 1.03 | locus YGL078C, strain dbp3, active compounds read low 0.986 | locus YGL086W, strain mad1, active compounds read low 0.955 | locus YGL167C, strain pmr1, active compounds read low 1.02 | locus YGL173C, strain kem1, active compounds read low 1.03 | locus YGL227W, strain vid30, active compounds read low 1.01 | locus YGL240W, strain doc1, active compounds read low 1.01 | locus YGL248W, strain PDE1, active compounds read low 1.01 | locus YGL253W, strain hxk2, active compounds read low 1.02 | locus YGR135W, strain pre9, active compounds read low 1.01 | locus YGR252W, strain gcn5, active compounds read low 1.09 | locus YHR013C, strain ard1, active compounds read low 1.05 | locus YHR027C, strain rpn1, active compounds read low 1.01 | locus YHR030C, strain SLT2, active compounds read low 0.989 and 1.05 | locus YHR079C, strain IRE1 (second series), active compounds read low 0.975 | locus YHR079C, strain IRE1, active compounds read low 1.02 | locus YHR094C, strain hxt1, active compounds read low 0.974 | locus YHR129C, strain ARP1, active compounds read low 0.996 | locus YHR142W, strain chs7, active compounds read low 1.02 | locus YHR200W, strain rpn10, active compounds read low 0.998 | locus YIL066C, strain RNR3, active compounds read low 0.998 | locus YIL073C, strain SPO22, active compounds read low 0.963 | locus YIL125W, strain kgd1, active compounds read low 0.972 | locus YIR030C, strain dcg1, active compounds read low 0.989 | locus YJL092W, strain hpr5, active compounds read low 1.02 | locus YJL095W, strain BCK1 (second series), active compounds read low 1.01 | locus YJL095W, strain BCK1, active compounds read low 1.02 and 1.01 | locus YJL115W, strain asf1, active compounds read low 1.02 | locus YJL129C, strain trk1, active compounds read low 1.03 | locus YJL134W, strain LCB3, active compounds read low 0.994 | locus YJL154C, strain vps35, active compounds read low 1.02 | locus YJL164C, strain tpk1, active compounds read low 1.01 | locus YJL166W, strain qcr8, active compounds read low 1.01 | locus YJL168C, strain set2, active compounds read low 0.977 | locus YJL187C, strain SWE1 (second series), active compounds read low 1.01 | locus YJL187C, strain SWE1, active compounds read low 1.02 | locus YJR043C, strain POL32, active compounds read low 1.03
